Sampled rows, rich in hits. Any-hit rate of the full collection: about 19%.
HT1080NT lethal: qHTS for induction of synthetic lethality in tumor cells producing 2HG: qHTS for the HT-1080-NT fibrosarcoma cell line; HT-1080-NT fibrosarcoma viability, CellTiter-Glo ATP luminescence, 48 h; Potency, µM (top dose mostly 46.1 µM), without a hit: top-dose activity, negative = less viability, usual class: cytotoxic; actives 1.6% (n = 360,000); AID 686970, 2013;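 further: NT is the 2HG producing partner of a matched IDH1 knockdown line; potency means the concentration at half of the fitted maximal effect; 0% = DMSO-treated cells and -100% = media-only wells without cells; nearly all actives have a fitted effect of over 55% in size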
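Viability of the 2HG-overproducing fibrosarcoma line after 48 hours of compound exposure at 37 degrees C was determined by luminescence with CellTiter-Glo, and concentration-effect curves were then fitted and categorized.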
IL-1B inflam inh: qHTS for Inhibitors of Inflammasome Signaling: IL-1-beta AlphaLISA Primary Screen. actives 4.7% (n = 360,000). activity change, % at 57.5 µM. THP-1 LPS/ATP IL-1B secretion, AlphaLISA, 16 h; hits give low values; in the data active means activity change below about -50%; inconclusive means mostly about -30% to -49%
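THP-1 cells pretreated 1 hr with compounds (up to 57.5 uM final), then stimulated with LPS (250 ng/mL final) plus ATP (1.25 mM final); secreted IL-1B measured by AlphaLISA after 16 hr, decreased signal indicating inhibition.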
TDP1 cell noCPT: qHTS for Inhibitors of human tyrosyl-DNA phosphodiesterase 1 (TDP1): qHTS in cells in absence of CPT. DT40 Tdp1-/- hTDP1 cells, no CPT, ATP luminescence, 48 h. Potency, µM (series often up to 46.2 µM), for inactives: at the highest dose activity change, negative = growth inhibition, usual class: inhibitors. actives 15% (n = 420,000). AID 686978, 2013; further: potency means the concentration at half of the fitted maximal effect; nearly all actives have a fitted effect of over 55% in size
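Luminescent ATP content (CellTiter-Glo) served as the growth readout. Knockout chicken DT40 cells expressing human TDP1 were exposed to compounds without camptothecin for a minimum 48 hr at 37 °C.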
DT40 TDP1 CPT: qHTS for Inhibitors of human tyrosyl-DNA phosphodiesterase 1 (TDP1): qHTS in cells in presence of CPT; Potency, µM (titrated, usually from 46.2 µM), without a hit: at the highest dose activity change, negative = growth inhibition, actives largely listed as inhibitors; actives 12% (n = 420,000); chicken DT40 Tdp1-/-;hTDP1 cells + 20 nM CPT, ATP luminescence, 48 h; AID 686979, 2013; further: potency means the concentration at half of the fitted maximal effect; nearly all actives have a fitted effect of over 55% in size
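Chicken DT40 Tdp1-/- cells stably complemented with human TDP1 were seeded at 400 cells/well in medium containing 20 nM camptothecin, exposed to pin-transferred compounds, and grown at 37 °C for at least 48 hr. Viability was read as ATP luminescence.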
HT1080 IDH1KD tx: qHTS for induction of synthetic lethality in tumor cells producing 2HG: qHTS for the HT-1080-IDH1KD cell line; HT-1080 IDH1 knockdown viability, ATP luminescence, 48 h; Potency, µM (doses to about 46.1 µM), for inactives: top-dose activity, negative = toxicity, hits mostly cytotoxic; actives 2% (n = 360,000);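 further: potency means the concentration at half of the fitted maximal effect; 0% = DMSO wells and -100% = cell-free medium wells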
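Viability of IDH1-knockdown HT-1080 fibrosarcoma cells was assessed by CellTiter-Glo after 48 h at 37 °C with titrated compound; concentration-effect curves were classified by fit quality and response size.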
* hit, by the source's call; ? = inconclusive; / = no result given; ! = not confirmed by another sample. Unless noted, the call rests on the fitted dose curve; in most records, active means well fitted curve in the direction sought with a large enough effect; inconclusive means small, poorly fitted or top-dose-only effect, or another doubt; inactive means no such curve, though single readings can be large; an effect the other way counts as inactive or inconclusive. Unless noted, on the % scale 0 is the no-effect control and ±100 the full control effect.

SMILES	HT1080NT lethal	IL-1B inflam inh	TDP1 cell noCPT	DT40 TDP1 CPT	HT1080 IDH1KD tx
Cc1ccc(C)c(N2CCN(C(=O)c3cc4c(=O)n(Cc5cccnc5)ccc4nc3C)CC2)c1	/	/	?	23.1µM*	/
C[C@@H]1CN([C@H](C)CO)C(=O)CCCn2cc(nn2)CO[C@H]1CN(C)S(=O)(=O)c1ccc2ccccc2c1	-1.0%	22.7	-26.2%	-17.0%	-0.9%
O=C(c1[nH]c(C(F)(F)F)nc1-c1ccccc1)N1CCC(Cc2ccccc2)CC1	?	-23.0	?	?	?
N#Cc1ccc(-c2ccc(OCC(=O)Nc3cccnc3)cc2)cc1	?	-52.1*	?	?	?
O=C1[C@H](Cc2ccccc2)NC/C=C\C[C@@H](c2ccc(Cl)cc2)N1Cc1ccccc1	/	/	11.2µM*	12.6µM*	/
Cc1cc(OCC(=O)C(C)(C)C)c2c(-c3ccccc3)cc(=O)oc2c1	-7.4%	69.9	-29.5%	?	-9.3%
Cc1cc(C)c(S(=O)(=O)N2CCOC2CNC(=O)C(=O)NCCN(C)C)c(C)c1 (stereo not given)	-4.9%	-6.0	1.5%	-7.9%	-8.1%
COc1ccc(-c2cc3ccccc3s2)cc1[C@H]1[C@H]2C=CC[C@@H](C)[C@@H]2C(=O)N1Cc1ccccc1	0.3%	16.9	18.4µM*	?	-1.8%
N#Cc1ccccc1OCC(=O)Nc1nc(-c2ccccn2)cs1	?	82.4	5.17µM*	2.91µM*	?
COc1cccc(NC(=O)COC(=O)/C=C/c2c(C)nn(-c3ccccc3)c2C)c1	-16.6%	3.7	?	?	3.7%
CNCc1ccccc1Sc1ccc(OC)cc1	-6.8%	-21.4	?	?	-15.4%
Nc1o[nH]c(=O)c1C1CCCCC1	-9.6%	-10.8	3.4%	-9.9%	0.5%
CN(C)c1ccc(C(CNC(=O)c2ccccc2Br)c2c[nH]c3ccccc23)cc1 (stereo not given)	6.3%	0.2	-11.8%	-21.1%	-0.4%
Cc1ccccc1NC(=S)NCc1ccccc1	10.0%	0.0	23.1µM*	29.1µM*	12.0%
O=C(OC1C2CCC1C1CN(CCc3ccccc3)CC12)c1ccccc1 (stereo not given)	-11.3%	-67.3*	16.4µM*	?	-17.6%
CC(=O)c1ccc(N2CCN(c3ccc4cc(S(=O)(=O)N5CCC(C)CC5)ccc4n3)CC2)cc1	5.3%	14.4	7.31µM*!	?	7.9%
CN(CC(=O)Nc1cccc(F)c1)C(=O)/C=C/c1cn(Cc2ccccc2)nc1-c1cccnc1	-9.4%	1.8	?	?	1.3%
CCOc1cc(NC(=O)c2ccccc2[N+](=O)[O-])c(OCC)cc1NC(=O)CC(C)C	16.7%	7.6	-16.5%	-8.5%	2.8%
CC(C)Oc1ccc(C(=O)N(Cc2ccco2)c2ccccn2)cc1	/	/	?	-25.6%	/
CCC1CCCCN1S(=O)(=O)c1ccc(NC(=O)c2nc(SC)ncc2Cl)cc1 (stereo not given)	/	/	23.1µM*	20.6µM*	/
COc1ccc(NS(=O)(=O)c2cc3[nH]c(=O)c(=O)[nH]c3cc2C)cc1OC	/	/	-7.6%	2.4%	/
O=C(CCNC(=O)c1ccc(Br)cc1)NCC1COc2ccccc2O1 (stereo not given)	0.0%	11.9	-12.8%	?	-3.7%
Cc1ccc2c(c1)cc(CN(Cc1ccco1)S(=O)(=O)c1ccccc1)c1nnnn12	-1.3%	31.2	20.6µM*	13µM*	-0.2%
COC(=O)c1c(NC(=O)c2nc3ccccc3s2)sc2c1CC(C)(C)NC2(C)C	-10.3%	-3.6	20.6µM*	23.1µM*	6.9%
COc1cc(OC)cc(C(=O)N2CCN(c3ccc(N4CCOCC4)nn3)CC2)c1	-3.1%	-15.0	-6.2%	-18.7%	-6.7%
CC(=O)c1ccccc1S(=O)(=O)N1CCN(c2nc(-c3cccs3)nc3ccccc23)CC1	0.9%	/	7.08µM*	8.91µM*	0.1%
